The text below walks through data of PubChem BioAssay (NCI).

About 83,000 compounds went through this panel and 20% of them were active in at least one assay; those are over-represented in the sample as a whole.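 96-well plates, one dose, 48 hours. Percent growth reported; active if below 10.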 Values without a mark were called inactive. Active and inactive are the calls of the source.

The test system of this test is MDA-MB-468 breast. The experiment in a line: NCI-60 one-dose screen, 48 h (100 = growth as untreated, 0 = no growth, -100 = all killed). The settings on record: 10 µM unless noted.
Take `Nc1nc(-c2cccc([N+](=O)[O-])c2)c(N=Nc2cccc([N+](=O)[O-])c2)s1`: the growth is 62%.

As to `Cn1cc(-c2nonc2-c2c[nH]c3ccccc23)c2ccccc21`, the growth was -4.56% (active). For `Cc1ccc(S(=O)(=O)Oc2ccc(NC(=O)c3ccc(Cl)cc3)cc2)cc1`, the growth was 95.2%. For `COc1cccc(-c2nn(-c3ccccc3)cc2-c2ccnc(-c3cccnc3)c2)c1`, the growth was 80.4%.
